Assay outcomes deposited in PubChem BioAssay by The Scripps Research Institute Molecular Screening Center.
Hits are enriched below; roughly 4.8% of the tested compounds scored in any of these assays.
DAX1 inh-1: NR0B1 (DAX1) inhibition; P51843; HEK293 Gal4-DAX1 luciferase reporter, luminescence; inhibition, % at 6.75 µM; 340,000 tested, 0.99% active; AID 504766;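 active means inhibition above the mean over all tested compounds plus 3 SD, cut at about 4.2% in these data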;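 further: 0% = DAX1-transfected cells with DMSO and 100% = empty-vector control cells with DMSO; inhibition shows as a rise in luminescence from relieved DAX1 repression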
Target sequence (P51843 207-470 limits assumed): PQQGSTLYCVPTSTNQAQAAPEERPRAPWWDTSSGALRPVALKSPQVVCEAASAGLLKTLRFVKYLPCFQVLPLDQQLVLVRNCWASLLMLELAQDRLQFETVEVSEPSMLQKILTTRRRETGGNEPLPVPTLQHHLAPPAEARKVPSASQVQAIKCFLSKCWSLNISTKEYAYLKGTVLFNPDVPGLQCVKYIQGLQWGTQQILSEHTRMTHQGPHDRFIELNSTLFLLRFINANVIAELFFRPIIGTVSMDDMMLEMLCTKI
SMARCA2 act: activators of SMARCA2 function | MG213 cells, MMTV-luciferase reporter, dexamethasone, overnight | activation, % at 9.1 µM | 370,000 tested, 1% active | AID 652017; in the data active means activation above about 7.8%;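 further: 0% = vehicle wells and 100% = reference activator wells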
DAX1 inh-2: DAX1 (NR0B1) inhibition, primary screen; HEK293T StAR-luciferase reporter, SF-1/DAX-1 repression relief; inhibition, % at 6.8 µM; 370,000 tested, 1.1% active;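 active means inhibition above the mean over all tested compounds plus 3 SD, cut at about 3.6% in these data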;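 further: 0% = DAX-1 cells with DMSO and 100% = cells lacking DAX-1 with DMSO; higher inhibition means more luminescence from relief of DAX-1 repression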
hcDAF12 agonist: activators of H. contortus DAF-12 nuclear receptor. HEK293 hcDAF-12 lit1-tk-luc reporter, luminescence; 0% DMSO, 100% Δ7-dafachronic acid. 370,000 tested, 1.4% active. AID 652067. activation, % at 6.8 µM;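 active means activation above the mean of all tested compounds plus 3 SD, cut at about 5.5% in these data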;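 further: 100% = response to 3 µM Δ7-dafachronic acid high control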
ssDAF12 agonist: activates DAF-12 receptor from parasite S. stercoralis; HEK293 ssDAF-12/GRIP1 lit1-tk-luc reporter, luminescence; % of 3 µM dafachronic acid response; activation, % at 6.8 µM; 370,000 tested, 1% active; AID 652126;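 active means activation above the mean over all tested compounds plus 3 SD, cut at about 0.9% in these data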;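 further: 0% = DMSO-only wells and 100% = 3 µM delta7-dafachronic acid wells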
hgDAF-12 ag: activates the H. glycines DAF-12 receptor ligand-binding domain; HEK293 GAL4-hgDAF12 UAS-luciferase reporter, agonist luminescence; normalized to butyrate control; AID 687014; 370,000 tested, 1.8% active; activation, % at 6.8 µM;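 active means activation above a cutoff set at the mean of all screened compounds plus 3 SD, cut at about 10% in these data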;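 further: 0% = DMSO wells and 100% = sodium butyrate wells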
Active calls of the source: *; / = not tested or not shown.

SMILES | DAX1 inh-1 | SMARCA2 act | DAX1 inh-2 | hcDAF12 agonist | ssDAF12 agonist | hgDAF-12 ag
Cc1ccc(-c2cc(C(=O)NN=Cc3ccc(F)cc3)[nH]n2)cc1C | / | -4 | -1 | 0 | -1 | 11*
CC(=O)N1C2=CCCC3CCCCC23c2ccccc21 (stereo not drawn) | 1 | -2 | 1 | 0 | -2 | 3
Cc1cccc(C2c3[nH]c4ccccc4c3CCN2C(=O)Cc2n[nH]c(C)n2)n1 (stereo not drawn) | 1 | -1 | 1 | 3 | 1.5* | 4
CCc1ccc(OCC(=O)NC(=S)Nc2ccc(C(C)=O)cc2)c(Br)c1 | -1 | 0 | 0 | -1 | -1 | -1
CCOC(=O)N1CCN(S(=O)(=O)c2ccc(C(=O)N(CCCN(C)C)c3nc4ccc(OC)cc4s3)cc2)CC1 | -1 | 0 | 3.6* | 2 | 0 | -1
COc1ccccc1CNC(=O)c1ccc(NC2=NC3CS(=O)(=O)CC3S2)cc1 (stereo not drawn) | 0 | -2 | 0 | 1 | -1 | 10*
O=C(c1ccco1)C(O)c1ccco1 (stereo not drawn) | 2 | -3 | 0 | 1 | 0 | -1
O=C(Cn1cc2c(n1)CCCCC2)N1CCc2ccccc21 | 2 | 0 | 1 | 6.3* | 0 | 3
C#CCN(CC=C)Cc1ccc(OC)cc1OC | / | 2 | 0 | 0 | -1 | -4
Cc1noc(C)c1C(=O)Nc1cc(S(=O)(=O)N2CCCCC2)ccc1N(C)C | 1 | 2 | 0 | -3 | -1 | 2
Clc1cccc(Cc2c(-c3cccc(Br)c3)nc3c4ccccc4ccn23)c1 | / | -2 | 1 | 6.1* | 0 | 3
COc1ccc(N=C2SCC(c3ccccc3)=NN2C)cc1 | 4.3* | -2 | 1 | -1 | -1 | -2
Cc1ccc(NC(=S)NC(=O)c2ccc(-c3ccc(Cl)cc3)o2)c(O)c1 | 1 | -3 | 0 | 3 | 2.5* | 2
Cc1cc(C)c2cc(C#N)c(NCCCN)nc2c1 | / | -3 | 0 | 1 | -1 | 1
CN(CC(O)COCc1cccs1)C1CCCCC1 (stereo not drawn) | 3 | 2 | 0 | -1 | -1 | 12*
COC(=O)C1(C(=O)OC)C[C@H](/C=C/c2ccccc2)N(Cc2ccccc2OC)[C@@H]1c1ccccc1 | / | 4 | 3.9* | -1 | -1 | 1
Cc1ccc(-n2nc(C)c3c(C)cc(=O)[nH]c32)cc1 | 1 | -1 | 1 | 4 | 3.5* | 4
Clc1ccc(-c2nc3c4ccccc4ccn3c2Cc2cccc(Cl)c2)cc1 | / | 2 | 1 | 5.9* | 1 | 7
COC(=O)Cc1csc(Nc2ccc(Cl)cc2)n1 | 1 | 1 | 0 | -1 | -1 | 3
Cc1ccccc1OCC(=O)OC(C)C(=O)NC1CCCC1 (stereo not drawn) | 0 | -2 | 1 | -1 | -1 | 0
Cc1c(/C=N/O)c2ccccn2c1C=O | 0 | -2 | 0 | 1 | -2 | 0
CCCc1nnn(S(=O)(=O)c2ccc([N+](=O)[O-])cc2)c1CCC | 5.0* | -6 | 1 | 0 | 0 | -1
COc1ccccc1CNC(=O)NCCCN1CCN(c2ccc(F)cc2)CC1 | / | -3 | 0 | -2 | -2 | -2
CC(=NNc1cc(C)c2ccccc2n1)c1ccccn1 | / | 1 | 2 | 2 | 0.9* | -1
COc1ccc(NC(=O)C2Cc3c(-c4cccc(NC(C)=O)c4)ccnc3O2)cc1 (stereo not drawn) | / | -1 | -1 | -1 | -1 | -5
SMILES | DAX1 inh-1 | SMARCA2 act | DAX1 inh-2 | hcDAF12 agonist | ssDAF12 agonist | hgDAF-12 ag
Cc1ccc(SCC(=O)Nc2nccs2)cc1 | 0 | 7.8* | 1 | 1 | -1 | 4
COc1ccccc1Cc1c(-c2ccc(C)cc2)nc2c3ccccc3ccn12 | / | -4 | 0 | 1 | 0 | 0
Nc1nc2ccccc2n1S(=O)(=O)c1ccc(Cl)cc1 | / | 1 | 4.2* | 0 | -1 | -1
CC(=O)c1ccc(Nc2nc(-c3cccnc3)cs2)cc1 | 1 | 1 | -1 | 4 | 0 | 5
O=C(CCCc1c[nH]c2ccccc12)Nc1ccc2ccccc2c1 | 1 | 0 | 1 | 1 | 0 | 6
CN(Cc1nc(-c2cccc(Cl)c2)no1)C1CCOCC1 | 0 | -2 | 2 | 3 | -1 | 12*
COc1ccc(CC(=O)N2CCN(S(=O)(=O)c3cccs3)CC2)cc1OC | 0 | 1 | 0 | -1 | -1 | 1
NC(=O)CSc1nc2sc(-c3ccccc3)cc2c(=O)n1N | 0 | 2 | 0 | 0 | -1 | 2
COC(=O)CSc1nc2cc(C)cc(C)c2cc1C#N | -1 | 1 | 0 | 1 | -1 | 6
CCOC(=O)c1cnc(SCC(C)C)nc1N | 2 | 6 | 3 | 2 | 0 | 11*
CCn1cc(Cl)c(C(=O)Nc2nccs2)n1 | 1 | 0 | 1 | 6.4* | 0 | 1
COc1ccc(/C=N/OC(=O)Nc2ccccc2OC)cc1 | -1 | 4 | -1 | 1 | 0 | 12*
c1cc(-c2cccs2)nc(-c2cccs2)c1 | 2 | 0 | 0 | -2 | 0 | -3
O=C(CN1C(=O)C2CCCCC2C1=O)OCn1nnc2ccccc2c1=O (stereo not drawn) | 6.4* | 0 | 0 | 1 | -2 | 1
CCCNC(=O)c1n[nH]c(=O)c2ccccc12 | 0 | 1 | -1 | -1 | -1 | 1
O=C(/C=C/c1ccccc1)NCCOc1ccccc1 | 2 | 7.8* | 1 | 2 | 0 | 6
CC(=O)Nc1ccc2nc(-c3ccccn3)[nH]c2c1 | 1 | 3 | 2 | 2 | -1 | 10
O=C(NCCCCc1ccccc1)C1CC(c2cc(C(F)(F)F)cc(C(F)(F)F)c2)=NO1 (stereo not drawn) | 0 | 0 | 0 | -2 | -1 | 1
O=C(CCN1C(=O)/C(=C/c2ccc(F)cc2)SC1=S)Nc1cc([N+](=O)[O-])ccc1O | 1 | -1 | 0 | 0 | -1 | -1
CC1CCCN(C(=O)C2CCN(c3ncnc4c3nc3n4CCCCC3)CC2)C1 (stereo not drawn) | -1 | -1 | 0 | -2 | -1 | -2
Cc1ccc(-c2nc(-c3ccncc3)no2)cc1Cl | 1 | 6 | 1 | 1 | 0 | 6
O=C(Cc1ccc([N+](=O)[O-])cc1)N1CCc2ccccc2C1 | 1 | -4 | 0 | 1 | -1 | -2
O=C(Nc1nccs1)c1ccc(Br)s1 | 1 | 2 | 3 | 5.8* | 0 | 10
COCCOC(=O)C1=C(N)OC2=C(C(=O)CC(C)(C)C2)C1c1ccncc1 (stereo not drawn) | 5.3* | -2 | 0 | -1 | -2 | -1
Cc1ccc(C(=O)NCCc2ccccc2)cc1 | -5 | / | / | / | / | /
CCN(CC)c1ccc(NC(=O)CSc2nnc(-c3ccc(Cl)cc3)n2Cc2ccco2)cc1 | / | -4 | -3 | 0 | -2 | 2
